Assay results from PubChem BioAssay (EPA / NIEHS).
Inconclusive results are not listed. Active and inactive are the calls of the source. The calls were made as follows: active = hit-call score of the fitted dose curve at least 0.9, where 1 is the maximum; inconclusive = response in the unintended direction; inactive = score below 0.9.

What follows are compounds tested against Estrogen receptor (Homo sapiens) (UniProt P03372) (assay: OT_ER_ERaERa_1440: Odyssey Thera (OT) 24-hour HEK293T Protein-Complementation Assay for Estrogen Receptor-alpha/-alpha Homodimer (AID 2283349);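 also: hits raise fluorescence above DMSO for agonists and antagonists alike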).
Estrogen receptor (Homo sapiens), sequence (P03372 whole entry, looked up, the tested form may be a part): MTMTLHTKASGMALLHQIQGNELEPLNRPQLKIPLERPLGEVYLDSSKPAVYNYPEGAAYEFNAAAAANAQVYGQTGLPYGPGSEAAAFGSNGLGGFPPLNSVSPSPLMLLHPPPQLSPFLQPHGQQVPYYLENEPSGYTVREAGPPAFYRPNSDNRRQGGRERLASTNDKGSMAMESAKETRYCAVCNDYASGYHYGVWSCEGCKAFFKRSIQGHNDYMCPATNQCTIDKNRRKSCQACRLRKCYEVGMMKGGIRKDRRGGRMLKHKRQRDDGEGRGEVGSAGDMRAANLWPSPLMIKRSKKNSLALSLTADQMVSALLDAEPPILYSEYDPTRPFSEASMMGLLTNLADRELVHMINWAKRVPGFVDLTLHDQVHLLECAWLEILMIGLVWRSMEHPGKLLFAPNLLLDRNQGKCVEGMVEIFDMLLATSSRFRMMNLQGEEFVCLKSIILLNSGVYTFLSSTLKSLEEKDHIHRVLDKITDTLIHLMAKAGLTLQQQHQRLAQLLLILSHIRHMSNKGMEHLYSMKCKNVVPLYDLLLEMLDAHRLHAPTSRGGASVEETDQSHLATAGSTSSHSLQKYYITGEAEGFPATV
In short: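 Stably transfected HEK293T; ERα LBD homodimer PCA. 24 h dosing, fluorescence intensity read, gain-of-signal vs DMSO.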
With `[Na+]` the outcome was “inactive”. In the case of `CN(C)C(=O)Nc1ccccc1`, the outcome is reported as “inactive”. `CCCC(O)C(CC)CO` (centres undefined) was tested, and the outcome was “inactive”. With `CC(CCO)CC(C)(C)C` (centres undefined) the outcome was “inactive”. With `CCCCCCCCCCOC(=O)c1ccccc1C(=O)OCCCCCCCC` the outcome was “inactive”. `CCC(C)(CCCC(C)C)OC(C)=O` (centres undefined) was tested, and the outcome was “inactive”. `COc1cc(OC)c2ccc(=O)oc2c1` was tested, and the outcome was “inactive”. In the case of `CC(C)N(c1ccccc1)C(C)C`, the outcome is reported as “inactive”. In the case of `C=CC(C)CCCC(C)(C)O` (centres undefined), the outcome is reported as “inactive”. With `c1ccc(Cc2ccccc2)cc1` the outcome was “inactive”. `CN(C)C` was tested, and the outcome was “inactive”. With `Cc1cccc(C)c1` the outcome was “inactive”. For `CCCCOCCOCCO`, the outcome was “inactive”. For `C=CCCCCCCCCC(=O)OCC`, the outcome was “inactive”. `CC1=CCC(C(C)C)=CC1` was tested, and the outcome was “inactive”. With `CC1COC(=O)O1` (centres undefined) the outcome was “inactive”. For `O=C(OCc1ccccc1)c1ccccc1O`, the outcome was “inactive”. With `CCCc1ccc(N)cc1` the outcome was “inactive”. `CCC(C)(C)C1CCC(OC)CC1` (centres undefined) was tested, and the outcome was “inactive”. `CCCO` was tested, and the outcome was “inactive”. With `CC(O)CNCC(C)O` (centres undefined) the AC50 was 18 µM (active). In the case of `CCCCCCCCCO`, the outcome is reported as “inactive”. For `CC(C)C(=O)c1ccccc1`, the outcome was “inactive”. `CC(C)(C)C1CCC(O)CC1` (centres undefined) was tested, and the outcome was “inactive”. In the case of `CC(=O)Oc1c(C)c(C)c2c(c1C)CC[C@@](C)(CCC[C@H](C)CCC[C@H](C)CCCC(C)C)O2`, the outcome is reported as “inactive”. `FC(F)(F)c1ccc(Cl)c(Cl)c1` was tested, and the AC50 was 12 µM (active). `CCCCCC1CCC(=O)O1` (centres undefined) was tested, and the outcome was “inactive”. With `CCO[Si](CC)(OCC)OCC` the outcome was “inactive”. With `CC(=O)c1ccc(O)cc1` the outcome was “inactive”. For `CCCCCCCCCCCCS`, the outcome was “inactive”. In the case of `CCCC1CCC(=O)CC1`, the outcome is reported as “inactive”. In the case of `COC(=O)c1ccc(C(=O)OC)cc1`, the outcome is reported as “inactive”.

These compounds were tested against Estrogen receptor (Homo sapiens) (UniProt P03372) (assay: OT_ER_ERaERa_0480: Odyssey Thera (OT) 8-hour HEK293T Protein-Complementation Assay for Estrogen Receptor-alpha/-alpha Homodimer (AID 2283351);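 also: rise in fluorescence from reassembled reporter fragments on ERα LBD homodimer in nucleus or whole cell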).
In short: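 Read-out: fluorescence intensity rise relative to DMSO, nuclear for agonists, nuclear plus cytoplasmic for antagonists. Construct is the ERα LBD (aa 310-547) homodimer fragment-complementation pair, stably expressed in HEK293T; exposure 8 h.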
For `[Na+]`, the outcome was “inactive”. With `CN(C)C(=O)Nc1ccccc1` the outcome was “inactive”. `CCCC(O)C(CC)CO` (centres undefined) was tested, and the outcome was “inactive”. With `CC(CCO)CC(C)(C)C` (centres undefined) the outcome was “inactive”. With `CCCCCCCCCCOC(=O)c1ccccc1C(=O)OCCCCCCCC` the outcome was “inactive”. `CCC(C)(CCCC(C)C)OC(C)=O` (centres undefined) was tested, and the outcome was “inactive”. `COc1cc(OC)c2ccc(=O)oc2c1` was tested, and the outcome was “inactive”. For `CC(C)N(c1ccccc1)C(C)C`, the outcome was “inactive”. `C=CC(C)CCCC(C)(C)O` (centres undefined) was tested, and the outcome was “inactive”. For `c1ccc(Cc2ccccc2)cc1`, the outcome was “inactive”. In the case of `CN(C)C`, the outcome is reported as “inactive”. In the case of `Cc1cccc(C)c1`, the outcome is reported as “inactive”. `CCCCOCCOCCO` was tested, and the outcome was “inactive”. `C=CCCCCCCCCC(=O)OCC` was tested, and the outcome was “inactive”. For `CC1=CCC(C(C)C)=CC1`, the outcome was “inactive”. With `CC1COC(=O)O1` (centres undefined) the outcome was “inactive”. In the case of `O=C(OCc1ccccc1)c1ccccc1O`, the AC50 is reported as 63 µM (active). With `CCCc1ccc(N)cc1` the outcome was “inactive”. In the case of `CCC(C)(C)C1CCC(OC)CC1` (centres undefined), the outcome is reported as “inactive”. For `CCCO`, the outcome was “inactive”. `CC(O)CNCC(C)O` (centres undefined) was tested, and the outcome was “inactive”. With `CCCCCCCCCO` the outcome was “inactive”. `CC(C)C(=O)c1ccccc1` was tested, and the outcome was “inactive”. In the case of `CC(C)(C)C1CCC(O)CC1` (centres undefined), the outcome is reported as “inactive”. With `CC(=O)Oc1c(C)c(C)c2c(c1C)CC[C@@](C)(CCC[C@H](C)CCC[C@H](C)CCCC(C)C)O2` the outcome was “inactive”. With `FC(F)(F)c1ccc(Cl)c(Cl)c1` the outcome was “inactive”. `CCCCCC1CCC(=O)O1` (centres undefined) was tested, and the outcome was “inactive”. For `CCO[Si](CC)(OCC)OCC`, the outcome was “inactive”. With `CC(=O)c1ccc(O)cc1` the outcome was “inactive”. In the case of `CCCCCCCCCCCCS`, the outcome is reported as “inactive”. `CCCC1CCC(=O)CC1` was tested, and the outcome was “inactive”. `COC(=O)c1ccc(C(=O)OC)cc1` was tested, and the outcome was “inactive”.

Each compound was assayed against Estrogen receptor (Homo sapiens) + Estrogen receptor beta (Homo sapiens) (UniProt P03372+Q92731) (assay: OT_ER_ERaERb_0480: Odyssey Thera (OT) 8-hour HEK293T Protein-Complementation Assay for Estrogen Receptor-alpha/-beta Heterodimer (AID 2283352)).
Estrogen receptor (Homo sapiens) + Estrogen receptor beta (Homo sapiens), sequence (P03372 whole entry, looked up): as the sequence (P03372 whole entry, looked up, the tested form may be a part) above
Estrogen receptor (Homo sapiens) + Estrogen receptor beta (Homo sapiens), sequence (Q92731 whole entry, looked up): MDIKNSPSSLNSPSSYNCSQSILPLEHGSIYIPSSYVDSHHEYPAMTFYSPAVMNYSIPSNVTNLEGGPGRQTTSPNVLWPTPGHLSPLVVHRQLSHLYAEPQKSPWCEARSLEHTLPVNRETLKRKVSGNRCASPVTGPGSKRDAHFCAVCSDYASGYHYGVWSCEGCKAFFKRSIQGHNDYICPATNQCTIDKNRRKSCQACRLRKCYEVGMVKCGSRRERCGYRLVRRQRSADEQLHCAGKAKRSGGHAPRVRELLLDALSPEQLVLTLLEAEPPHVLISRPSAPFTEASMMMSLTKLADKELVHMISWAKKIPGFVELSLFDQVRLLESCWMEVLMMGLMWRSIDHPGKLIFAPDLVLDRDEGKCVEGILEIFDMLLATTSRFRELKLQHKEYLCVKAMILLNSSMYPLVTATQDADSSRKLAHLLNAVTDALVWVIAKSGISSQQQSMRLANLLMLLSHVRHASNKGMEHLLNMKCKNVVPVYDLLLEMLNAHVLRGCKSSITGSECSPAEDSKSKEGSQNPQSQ
In short: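 Compound added to HEK293T cells carrying split-reporter-tagged ER-alpha and ER-beta LBDs, incubated 8 hours, then imaged by laser scanning cytometer. Signal rise in nucleus, or nucleus and cytoplasm, over vehicle was fitted in the positive direction.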
For `[Na+]`, the outcome was “inactive”. `CN(C)C(=O)Nc1ccccc1` was tested, and the outcome was “inactive”. `CCCC(O)C(CC)CO` (centres undefined) was tested, and the outcome was “inactive”. In the case of `CC(CCO)CC(C)(C)C` (centres undefined), the outcome is reported as “inactive”. In the case of `CCCCCCCCCCOC(=O)c1ccccc1C(=O)OCCCCCCCC`, the outcome is reported as “inactive”. In the case of `CCC(C)(CCCC(C)C)OC(C)=O` (centres undefined), the outcome is reported as “inactive”. For `COc1cc(OC)c2ccc(=O)oc2c1`, the outcome was “inactive”. `CC(C)N(c1ccccc1)C(C)C` was tested, and the outcome was “inactive”. `C=CC(C)CCCC(C)(C)O` (centres undefined) was tested, and the outcome was “inactive”. `c1ccc(Cc2ccccc2)cc1` was tested, and the AC50 was 50 µM (active). For `CN(C)C`, the outcome was “inactive”. `CCCCOCCOCCO` was tested, and the outcome was “inactive”. With `C=CCCCCCCCCC(=O)OCC` the outcome was “inactive”. For `CC1COC(=O)O1` (centres undefined), the outcome was “inactive”. With `O=C(OCc1ccccc1)c1ccccc1O` the AC50 was 46 µM (active). With `CCCc1ccc(N)cc1` the outcome was “inactive”. With `CCC(C)(C)C1CCC(OC)CC1` (centres undefined) the outcome was “inactive”. For `CCCO`, the outcome was “inactive”. With `CCCCCCCCCO` the outcome was “inactive”. In the case of `CC(C)C(=O)c1ccccc1`, the outcome is reported as “inactive”. `CC(C)(C)C1CCC(O)CC1` (centres undefined) was tested, and the outcome was “inactive”. `FC(F)(F)c1ccc(Cl)c(Cl)c1` was tested, and the outcome was “inactive”. For `CCCCCC1CCC(=O)O1` (centres undefined), the outcome was “inactive”. In the case of `CCO[Si](CC)(OCC)OCC`, the outcome is reported as “inactive”. With `CC(=O)c1ccc(O)cc1` the outcome was “inactive”. With `CCCCCCCCCCCCS` the outcome was “inactive”. `CCCC1CCC(=O)CC1` was tested, and the outcome was “inactive”. In the case of `COC(=O)c1ccc(C(=O)OC)cc1`, the outcome is reported as “inactive”.

The compounds below were run against Androgen Receptor/SRC-1 Co-activator, AR (gene 367) (UniProt P10275) (assay: OT_AR_ARSRC1_0960: Odyssey Thera (OT) 16-hour HEK293T Protein-Complementation Assay for Androgen Receptor/SRC-1 Co-activator (AID 2283353);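 also: actives raise the signal above DMSO so potency reflects increased AR and SRC-1 complex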).
Androgen Receptor/SRC-1 Co-activator, AR (gene 367), sequence (P10275 whole entry, looked up, the tested form may be a part): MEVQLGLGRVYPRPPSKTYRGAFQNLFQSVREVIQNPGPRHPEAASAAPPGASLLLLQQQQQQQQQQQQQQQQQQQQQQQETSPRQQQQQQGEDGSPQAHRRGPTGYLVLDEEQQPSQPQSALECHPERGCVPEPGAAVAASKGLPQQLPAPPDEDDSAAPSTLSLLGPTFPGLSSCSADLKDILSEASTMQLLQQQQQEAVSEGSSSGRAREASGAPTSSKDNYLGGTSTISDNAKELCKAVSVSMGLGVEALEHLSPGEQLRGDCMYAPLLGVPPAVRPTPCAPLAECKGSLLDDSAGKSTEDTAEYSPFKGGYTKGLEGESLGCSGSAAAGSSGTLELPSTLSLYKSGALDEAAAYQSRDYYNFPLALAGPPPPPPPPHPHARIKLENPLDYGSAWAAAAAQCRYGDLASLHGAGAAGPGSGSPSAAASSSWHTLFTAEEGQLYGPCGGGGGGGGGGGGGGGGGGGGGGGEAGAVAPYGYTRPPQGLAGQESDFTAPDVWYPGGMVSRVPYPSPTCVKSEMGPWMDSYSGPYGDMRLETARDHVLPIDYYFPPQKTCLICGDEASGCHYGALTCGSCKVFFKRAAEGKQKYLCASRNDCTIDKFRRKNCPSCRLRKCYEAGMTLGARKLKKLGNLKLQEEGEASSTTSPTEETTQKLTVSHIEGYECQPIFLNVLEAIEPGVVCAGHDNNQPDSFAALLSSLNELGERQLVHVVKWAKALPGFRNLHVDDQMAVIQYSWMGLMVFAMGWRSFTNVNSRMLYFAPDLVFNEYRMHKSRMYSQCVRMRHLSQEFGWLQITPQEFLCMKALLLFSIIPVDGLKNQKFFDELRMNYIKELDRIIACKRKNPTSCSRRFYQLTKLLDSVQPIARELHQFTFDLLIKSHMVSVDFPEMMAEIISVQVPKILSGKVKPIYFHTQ
In short: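 Readout: 488 nm nuclear-to-cytoplasmic fluorescence ratio from imaging of at least 400 cells per image, 16 h post-dose. Reporter is Venus YFP complementation between AR and SRC-1 fusions, stably expressed in HEK293T; activity scored upward relative to DMSO.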
For `CC(CCO)CC(C)(C)C` (centres undefined), the outcome was “inactive”. With `CCCCCCCCCCOC(=O)c1ccccc1C(=O)OCCCCCCCC` the outcome was “inactive”. With `COc1cc(OC)c2ccc(=O)oc2c1` the outcome was “inactive”. With `CC1COC(=O)O1` (centres undefined) the outcome was “inactive”. In the case of `FC(F)(F)c1ccc(Cl)c(Cl)c1`, the outcome is reported as “inactive”. In the case of `CCO[Si](CC)(OCC)OCC`, the outcome is reported as “inactive”.

These compounds were tested against Androgen Receptor/SRC-1 Co-activator, AR (gene 367) (UniProt P10275) (assay: OT_AR_ARSRC1_0480: Odyssey Thera (OT) 8-hour HEK293T Protein-Complementation Assay for Androgen Receptor/SRC-1 Co-activator (AID 2283354);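 also: hits raise the complementation signal above DMSO so AC50 marks enhancers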).
In short: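 After 8 h dosing, stably expressing HEK293T cells with split-Venus AR/SRC-1 fusions were imaged (488, 635nm). The 488nm N/C ratio per image gave the endpoint, analysed in the positive direction against DMSO.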
In the case of `CC(CCO)CC(C)(C)C` (centres undefined), the outcome is reported as “inactive”. For `CCCCCCCCCCOC(=O)c1ccccc1C(=O)OCCCCCCCC`, the outcome was “inactive”. `COc1cc(OC)c2ccc(=O)oc2c1` was tested, and the outcome was “inactive”. For `CC1COC(=O)O1` (centres undefined), the outcome was “inactive”. With `FC(F)(F)c1ccc(Cl)c(Cl)c1` the outcome was “inactive”. In the case of `CCO[Si](CC)(OCC)OCC`, the outcome is reported as “inactive”.
